The entries come from a sample that favours hits as a whole.
C diff HTS – blocks growth of Clostridium difficile. Clostridium difficile clinical isolate growth, OD600, 24 h; hits give low values. growth activity, negative = inhibition, % at 16 µg/mL (by protocol). AID 1259249. 86,000 tested, 0.25% active;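 active = mean growth activity at or below -80% and every replicate also at or below -80%; inconclusive = mean at or below -80% but some replicate above -80%; inactive = mean growth activity above -80%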
T cruzi growth-1 – blocks T. cruzi growth in NIH3T3 culture | T. cruzi beta-gal in NIH3T3, GalScreen luminescence, 90 h | inhibition, % at 8.34 µM | 77,000 tested, 5.9% active | AID 624255;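 active = mean inhibition above about 93%, with at least 55% of replicates each passing it, limit read from the data, passing the limit was not always enough; inconclusive = only one of those two conditions holds; inactive = neither condition holds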
T cruzi growth-2 – blocks T. cruzi growth in NIH3T3 host cells. T. cruzi beta-gal in NIH3T3, GalScreen luminescence, 90 h. shares compounds with T cruzi growth-1. inhibition, % at 8.35 µM. AID 651739. 5,600 tested, 72% active;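 active = mean replicate inhibition above about 95% and at least 55% of replicates individually reaching it, limit read from the data; inconclusive = only one of the two criteria is met; inactive = neither criterion is met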
T cruzi growth-3 – blocks T. cruzi growth in NIH3T3 host cells; shares compounds with T cruzi growth-1; T. cruzi beta-gal in NIH3T3, GalScreen luminescence, 90 h; inhibition, % at 2.09 µM; 5,600 tested, 21% active;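 active = mean inhibition above about 95%, with at least 55% of replicates also reaching it, limit read from the data; inconclusive = meets just one of the two conditions; inactive = meets neither condition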
3T3 cytotox – kills mouse NIH/3T3 fibroblasts; shares compounds with T cruzi growth-1; AID 651742; cytotoxicity (signal decrease), % at 8.35 µM; 5,600 tested, 14% active; NIH/3T3 viability, CellTiter-Glo ATP luminescence, 90 h;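 active = mean signal decrease across replicates above about 35% based on untreated-well scatter, with enough replicates individually passing, limit read from the data; inconclusive = no rule stated though some were filed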
3T3 cytotox 2 – NIH/3T3 (mouse) viability loss | shares compounds with T cruzi growth-1 | 5,600 tested, 56% active | NIH/3T3 viability, CellTiter-Glo ATP luminescence, 90 h | inhibition, % at 24.9 µM | AID 651744;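 active = mean loss of cell viability signal at or above a set limit, and enough replicates individually reaching it; inconclusive = meets only the mean limit or only the replicate share; inactive = meets neither condition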
Of the large screens only hits and unclear results are named; the others gave an inactive call (follow-up assays come after a bar, where shown).

COCCNC(=O)C[C@H]1CC[C@@H]2[C@@H](COc3ccc(NC(=O)Nc4cccc(F)c4)cc3C(=O)N2C)O1	none
COc1ccc(S(=O)(=O)Nc2ccc3c(c2)CC(=O)N([C@H](C)CO)C[C@@H](C)[C@H](CN(C)Cc2ccccc2)O3)cc1	T cruzi growth-1 104 | T cruzi growth-2 109 | T cruzi growth-3 99 | 3T3 cytotox inactive | 3T3 cytotox 2 inactive
CN1c2ccc(-c3ccccc3)cc2[C@H]2[C@H](CCN2C(=O)c2ccncc2)[C@H]1CO	T cruzi growth-1 103 | T cruzi growth-2 107 | T cruzi growth-3 inactive | 3T3 cytotox inactive | 3T3 cytotox 2 inactive
O=C(Nc1cc(F)ccc1F)N1CCCCN2[C@H](C1)[C@@H](c1ccc(-c3ccccc3)cc1)[C@@H]2CO	T cruzi growth-1 99 | T cruzi growth-2 101 | T cruzi growth-3 102 | 3T3 cytotox 62 | 3T3 cytotox 2 106
CC(=O)N(C)C[C@@H]1Oc2cc(-c3ccccc3)ccc2S(=O)(=O)N([C@@H](C)CO)C[C@@H]1C	none (no result: C diff HTS)
CNC[C@H]1Oc2cc(C#CC3(O)CCCC3)ccc2S(=O)(=O)N([C@H](C)CO)C[C@@H]1C	none
N#C[C@H]1[C@H](c2ccc(C#Cc3ccc(F)cc3)cc2)[C@H](CO)N1C(=O)Cc1ccncc1	T cruzi growth-1 inconclusive | T cruzi growth-2 inactive | T cruzi growth-3 inactive | 3T3 cytotox inactive | 3T3 cytotox 2 inconclusive
O=C(NC[C@@H]1[C@H](c2ccccc2)[C@H](CO)N1Cc1ccccn1)C1CCC1	none
C[C@@H]1CN([C@H](C)CO)C(=O)c2cc(NC(=O)Nc3cccc4ccccc34)ccc2O[C@@H](C)CCCCO[C@@H]1CN(C)C(=O)C1CCCCC1	none
C[C@@H]1CN([C@@H](C)CO)C(=O)c2cc(NC(=O)Nc3ccccc3)ccc2O[C@@H](C)CCCCO[C@@H]1CN(C)Cc1ccc2c(c1)OCO2	T cruzi growth-1 97 | T cruzi growth-2 101 | T cruzi growth-3 inactive | 3T3 cytotox 42 | 3T3 cytotox 2 34
C[C@@H]1CN([C@H](C)CO)C(=O)c2cc(C#Cc3ccccc3F)cnc2O[C@@H]1CN(C)C	T cruzi growth-1 98 | T cruzi growth-2 inactive | T cruzi growth-3 inactive | 3T3 cytotox inactive | 3T3 cytotox 2 inconclusive
Cc1ccc(S(=O)(=O)Nc2ccc3c(c2)C(=O)N([C@@H](C)CO)C[C@@H](C)[C@H](CN(C)S(=O)(=O)c2ccc(Cl)cc2)OCCCC[C@@H](C)O3)cc1	T cruzi growth-1 120 | T cruzi growth-2 101 | T cruzi growth-3 100 | 3T3 cytotox inactive | 3T3 cytotox 2 inactive
COc1ccccc1-c1ccc(C2[C@@H]3CN(S(=O)(=O)c4ccccc4C)C[C@H]2N3)cc1 (stereo not given in full)	none (no result: T cruzi growth-1)
C[C@@H]1CN([C@@H](C)CO)S(=O)(=O)c2ccc(C#CC3CCCC3)cc2O[C@H]1CN(C)Cc1cncnc1	none (no result: T cruzi growth-1)
COc1ccc(CN(C)C[C@H]2Oc3ccc(NC(=O)Cn4cnnn4)cc3CC(=O)N([C@H](C)CO)C[C@H]2C)cc1	none
COc1ccc(-c2ccc3n(c2=O)C[C@H]2[C@H](CO)[C@@H](C(=O)Nc4ccccc4)N(C)[C@@H]32)cc1	none (no result: T cruzi growth-1)
CCCC#Cc1ccc2c(c1)O[C@H](CN(C)Cc1cncnc1)[C@H](C)CN([C@@H](C)CO)S2(=O)=O	none
C[C@@H]1CN([C@H](C)CO)C(=O)c2cc(NC(=O)Nc3cccc4ccccc34)ccc2O[C@@H](C)CCCCO[C@H]1CN(C)Cc1ccccc1	T cruzi growth-1 111 | T cruzi growth-2 inactive | T cruzi growth-3 105 | 3T3 cytotox inactive | 3T3 cytotox 2 107
N#C[C@H]1[C@H](c2ccc(-c3cncnc3)cc2)[C@@H](CO)N1C(=O)C1CCC1	none
COc1cccc(C#Cc2ccc([C@@H]3[C@@H](C#N)N(C(=O)C4CC4)[C@H]3CO)cc2)c1	none
CO[C@H]1CN(C)C(=O)c2ccc(NS(=O)(=O)CC(F)(F)F)cc2OC[C@@H](C)N(C(=O)NC(C)C)C[C@H]1C	none (no result: C diff HTS)
C[C@@H]1CN([C@@H](C)CO)C(=O)c2cc(NC(=O)c3ccccc3)ccc2O[C@@H](C)CCCCO[C@@H]1CN(C)C(=O)Nc1ccc(C(F)(F)F)cc1	T cruzi growth-1 inconclusive | T cruzi growth-2 104 | T cruzi growth-3 101 | 3T3 cytotox inactive | 3T3 cytotox 2 80
COc1ccc(CN(C)C[C@H]2OCCCC[C@@H](C)Oc3ccc(NC(=O)Nc4cccc5ccccc45)cc3C(=O)N([C@@H](C)CO)C[C@H]2C)cc1	none
C[C@@H]1CN([C@@H](C)CO)C(=O)c2cc(NC(=O)Nc3cccc4ccccc34)ccc2O[C@@H]1CN(C)Cc1ccc2c(c1)OCO2	none
COc1ccc(S(=O)(=O)N(C)C[C@@H]2OCc3cnnn3CCCC(=O)N([C@H](C)CO)C[C@H]2C)cc1	none
CC=Cc1ccc2n(c1=O)C[C@H]1[C@H](CO)[C@@H](C(=O)NCc3ccccc3)[C@@H]2N1C (mixture of isomers)	T cruzi growth-1 96 | T cruzi growth-2 inactive | T cruzi growth-3 inactive | 3T3 cytotox inactive | 3T3 cytotox 2 inactive
CCC(=O)N(C)C[C@H]1Oc2cc(C#CCN(C)C)ccc2S(=O)(=O)N([C@H](C)CO)C[C@@H]1C	T cruzi growth-1 101.5 | T cruzi growth-2 97.4 | T cruzi growth-3 inactive | 3T3 cytotox inactive | 3T3 cytotox 2 inactive
C[C@H](CO)N1C[C@H](C)[C@H](CN(C)Cc2cccc(F)c2)Oc2cc(-c3cccc(C#N)c3)ccc2S1(=O)=O	none
C[C@@H]1CN([C@@H](C)CO)S(=O)(=O)c2ccc(-c3ccc(F)cc3)cc2O[C@@H]1CN(C)C(=O)Nc1ccccc1F	T cruzi growth-1 98 | T cruzi growth-2 102 | T cruzi growth-3 inactive | 3T3 cytotox inactive | 3T3 cytotox 2 inactive
C[C@H]1CCCCO[C@@H](CN(C)CC2CCCCC2)[C@@H](C)CN([C@@H](C)CO)C(=O)c2cc(NC(=O)Nc3ccc4c(c3)OCO4)ccc2O1	T cruzi growth-1 99 | T cruzi growth-2 inconclusive | T cruzi growth-3 109 | 3T3 cytotox 41 | 3T3 cytotox 2 106
CCCC#Cc1ccc2c(c1)O[C@@H](CN(C)Cc1cncnc1)[C@H](C)CN([C@H](C)CO)S2(=O)=O	none
CC(=O)N1[C@@H](CO)[C@@H]2c3ccccc3N(S(=O)(=O)c3ccccc3C)C[C@@H]21	none
CC(C)C#Cc1ccc2c(c1)O[C@@H](CN(C)C(=O)C1CCC1)[C@@H](C)CN([C@H](C)CO)S2(=O)=O	none (no result: C diff HTS)
COc1cccc(S(=O)(=O)N2CCCCN3[C@H](C2)[C@@H](c2ccc(-c4cccnc4)cc2)[C@@H]3CO)c1	T cruzi growth-1 113.6 | T cruzi growth-2 111.6 | T cruzi growth-3 inactive | 3T3 cytotox inactive | 3T3 cytotox 2 51.1

Source: PubChem BioAssay (Broad Institute)
